Assay outcomes from PubChem BioAssay.
TIM10 inh = inhibits growth of TIM10 yeast strain; AID 463195; 330,000 tested, 1.4% active; inhibition, % at 10 µM; S. cerevisiae TIM10 strain growth, BacTiter-Glo luminescence, 24 h;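 active = inhibition of 40% or more at the single tested concentration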;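 also: wild-type TIM10 isogenic control strain grown at permissive 25 °C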
SUMO Mot1 rescue = inhibitors of SUMOylation pathway: yeast Mot1-301 growth rescue; S. cerevisiae Mot1-301 growth rescue, ATP luminescence, 38.5C; percent above DMSO median, 100 means doubled; growth rescue, % at 18.8 µM; 320,000 tested, 1% active;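 active = every valid replicate shows activation above 250% relative to neutral control wells; inactive = the rest, any valid replicate at or below 250%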;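 also: OY570 slx delta 5 strain wells were the positive control but not used for scaling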
PfHsp90 set2 = reduces growth (ATP signal) of yeast expressing P. falciparum Hsp90. S. cerevisiae expressing PfHsp90, BacTiter-Glo ATP, 48 h; yeast lacking PDR1 and PDR3 efflux regulators. inhibition, % at 9.4 µM. 310,000 tested, 0.32% active;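 active = every replicate shows inhibition above about 80%, whatever the replicate mean, limit read from the data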;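 also: 0% = DMSO neutral controls and 100% = 20 µM radicicol positive controls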
tim23-1 inh = growth inhibitors of tim23-1 mutant yeast; inhibition, % at 20 µM; S. cerevisiae tim23-1 growth, BacTiter-Glo luminescence, 24 h; 330,000 tested, 1.3% active;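 active = growth inhibition of the mutant yeast at or above 50%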;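 also: temperature-sensitive mutant grown at 25 °C; plate controls were DMSO-treated mutant yeast for no effect and medium wells lacking yeast for full effect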
tim10-1 inh = growth inhibitors of tim10-1 mutant yeast; S. cerevisiae tim10-1 ts strain growth, BacTiter-Glo, 24 h; inhibition, % at 20 µM; 330,000 tested, 2.2% active;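 active = inhibition of at least 40%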;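 also: mutant grown at 25 °C; 0% = DMSO wells with yeast and 100% = wells holding no yeast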
tim10-1 confirm = tim10-1 yeast growth inhibition, confirmed | shares compounds with tim10-1 inh | S. cerevisiae tim10-1 ts strain growth, BacTiter-Glo, 24 h | inhibition, % at 20 µM | 7,400 tested, 56% active | AID 463213;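 active = inhibition of yeast growth at or above a set limit in either of two repeat tests at 20 µM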;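 also: tim10-1 mutant grown at permissive 25 °C to find synthetic lethal compounds; 0% = DMSO yeast wells and 100% = medium wells without yeast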
TIM10 conf = TIM10 yeast growth inhibition, confirmed. shares compounds with TIM10 inh. S. cerevisiae tim10 strain growth, BacTiter-Glo luminescence, 24 h. inhibition, % at 10 µM. 4,600 tested, 63% active. AID 463215;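 active = inhibition of yeast growth at or above a set limit in either of two replicates at 10 µM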;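 also: this counterscreen used the strain with wild-type TIM10; 0% = yeast with DMSO and 100% = medium wells lacking yeast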
tim23-1 conf = tim23-1 yeast growth inhibition, confirmed. shares compounds with tim23-1 inh. S. cerevisiae tim23-1 growth, BacTiter-Glo luminescence, 24 h. inhibition, % at 20 µM. 4,400 tested, 83% active. AID 463218;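 active = inhibition above about 39% in either of two replicate wells at 20 µM, limit read from the data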;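 also: temperature-sensitive tim23-1 mutant grown at 25 °C; 0% = DMSO wells with yeast and 100% = medium wells without yeast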
* marks the source's active call; other numbers are inactive results; · = not tested or not shown. This is a sample that favours compounds with a hit; in the whole collection about 4.4% have one here.

SMILES | TIM10 inh | SUMO Mot1 rescue | PfHsp90 set2 | tim23-1 inh | tim10-1 inh | tim10-1 confirm | TIM10 conf | tim23-1 conf
O=[N+]([O-])c1cccc(C2NCC(c3ccccc3Cl)c3c2[nH]c2ccccc32)c1 (stereo unspecified) | 63* | 564* | 1 | 58* | 59* | 52* | 58* | 76*
Cc1cc2nc3ccc(N(C)C)cc3nc2cc1N | 70* | 12 | 10 | 50* | 46* | 58* | 73* | 41*
COc1ccc(/C(N)=N/OC(=O)CCC2CCCC2)cc1 | 54* | -10 | 7 | 65* | 60* | 56* | 53* | 67*
C=CCOc1ccc2c(c1)C(=NO)c1cc(OCC=C)ccc1-2 | -19 | 1 | -15 | 21 | 0 | · | · | ·
CCOC(=O)c1ccc(NC(=O)c2ccc(CN3CCOCC3)cc2)cc1 | -22 | 62 | -3 | 7 | -15 | · | · | ·
O=C(Nc1ccc(Cl)cc1C(=O)Nc1ccc(Br)cn1)c1ccco1 | 44* | 290 | 13 | 60* | 45* | 42* | 48* | 58*
CCOC(=O)Nc1sc(C)nc1-c1ccccc1 | -7 | 4 | 0 | 0 | -21 | · | · | ·
COc1ccc(N=Nc2c(C)[nH]c3ccccc23)cc1 | 38 | 37 | -6 | 89* | 43* | 40* | · | 78*
Cn1cc(Cl)c(C(=O)Nc2nc3ccc(Cl)cc3s2)n1 | -4 | -5 | -8 | 1 | -1 | · | · | ·
N/C(=N\OC(=O)c1ccc2ccccc2c1)c1ccc(Br)cc1 | 13 | -8 | -20 | 9 | 28 | · | · | ·
CC1CCC(NC(=O)CCS(=O)(=O)c2ccc3c(c2)NC(=O)C(C)S3)CC1 (stereo unspecified) | -10 | 29 | -14 | 8 | 5 | · | · | ·
CCOC(=O)C1Nc2c(cc(C(F)(F)F)cc2[N+](=O)[O-])C2c3ccccc3CC12 (stereo unspecified) | 2 | -22 | -6 | 10 | 13 | · | · | ·
Cc1c(C(=O)NCc2ccc3c(c2)OCO3)oc2ccccc12 | 41* | -10 | · | 53* | 48* | 42* | 28 | 55*
COc1ccc(Cl)cc1NC(=O)C1CC(c2c(F)cccc2Cl)=NO1 (stereo unspecified) | 65* | 11 | 5 | 65* | 80* | 76* | 72* | 85*
O=[N+]([O-])c1ccc(NC(=S)NCCc2ccc(Cl)cc2)cc1 | 72* | -17 | 108* | 65* | 65* | 73* | 85* | 68*
N/C(=N\OC(=O)c1ccc(Cl)cc1)c1[nH]ncc1Br | 43* | -4 | 19 | 60* | 66* | 63* | 37* | 59*
CCOC(=O)[C@H]1[C@H]2COc3ccccc3[C@@H]2N2C(=O)c3ccc(C)cc3NC(=O)[C@@]12C | -5 | 3 | -5 | 2 | -17 | · | · | ·
COCCOC(=O)/C(=C/c1ccc(OC(=O)c2ccccc2)cc1)C(C)=O | 80* | 170 | 108* | 90* | 73* | 65* | 3 | 88*
Cc1nc2c(ccc3nc(NC(=O)C4CC4)sc32)s1 | 65* | 18 | · | 68* | 53* | 54* | 54* | 71*
Nc1ccc(-c2cc(-c3ccc(N)cc3)nc(-c3ccccc3)n2)cc1 | 31 | -5 | 2 | 14 | 24 | · | · | ·
CCn1c(SCC(=O)N/N=C\c2ccccc2OCC(=O)O)nnc1-c1ccc(Cl)cc1 | 14 | 34 | 18 | 8 | 0 | · | · | ·
CCOC(=O)C1CCN(S(=O)(=O)c2cccc(-c3cn4ccccc4n3)c2)CC1 | 27 | 1 | -6 | 21 | 15 | · | · | ·
Cc1cccc(/C(N)=N/OC(=O)CCc2ccccc2)c1 | 53* | 4 | -34 | 63* | 59* | 52* | 46* | 46*
CC(C)(Oc1ccc(Cl)cc1)C(=O)NCCN1C(=O)S/C(=C/c2cccnc2)C1=O | 51* | 14 | 34 | 53* | 48* | 44* | -38 | 48*
Cc1ccc(NC(=O)c2nc(S(=O)(=O)Cc3ccccc3C)ncc2Cl)cc1C | -33 | 163 | -14 | 68* | 42* | -54 | · | 60*
